Results filed as inconclusive are left out. Active and inactive are the calls of the source. The calls were made as follows, unless noted: active = hit-call score of the fitted dose curve at least 0.9, where 1 is the maximum; inactive = score below 0.9.
Tests used:
[1] = CCTE_Shafer_MEA_acute_LDH: CCTE's Lactate Dehydrogenase Assay for Cytotoxicity in the Neural Acute Assay, Shafer Lab (AID 2284086; active = hit-call score of the fitted dose curve at least 0.9, where 1 is the maximum;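 also: active means LDH release rises above DMSO vehicle level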)
In short: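 LDH released during 40 min compound exposure of primary rat cortical cultures, quantified by absorbance at 490 nm in collected medium. Fitting direction positive versus DMSO vehicle.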

[2] = CCTE_Shafer_MEA_dev_mutual_information_norm: CCTE's Neural Network Formation Assay for Mutual Information Normalization, Shafer Lab (AID 2284091)
In short: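 Neurons from rat cortex were seeded at 1.5 x 10^5 cells/well onto PEI-coated MEAs in a laminin drop, then exposed to compound from day 0 for twelve days. Network recordings on four days gave mutual information, summarised by AUC relative to DMSO.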

[3] = CCTE_Shafer_MEA_dev_correlation_coefficient_mean: CCTE's Neural Network Formation Assay for Mean Correlation Coefficient, Shafer Lab (AID 2284093);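 also: well mean pairwise spike train correlation integrated as AUC over recording days 5 to 12; potency fitted for loss of correlation relative to DMSO vehicle wells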
In short: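 Primary rat cortical neurons on PEI-coated 48-well MEA plates (16 electrodes/well) were exposed from plating day 0 through DIV12, with compound renewed at DIV5 and 9. Pairwise spike correlations were averaged per well; trapezoidal AUC across DIV5, 7, 9, 12.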

[4] = UKN4_HCS_LUHMES_neurite_outgrowth: University of Konstanz (UKN) Leist Lab Neurite Outgrowth Assay in human LUHMES cells (UKN4) (AID 2284206); conditions: actives raise or lower the signal
In short: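 After 24 h compound treatment beginning shortly after replating of 2-day-differentiated LUHMES cells, calcein-AM and H-33342 live staining allowed high-content imaging of neurite area and viability. Fitted bidirectionally against DMSO.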

[5] = IUF_NPC1b_proliferation_BrdU_72hr: Leibniz Research Institute for Environmental Medicine (IUF) 72-hour Neural Progenitor Cell Bromodeoxyuridine (BrdU) Proliferation Assay (NPC1b) (AID 2284207)
In short: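 Luminescent BrdU ELISA measured DNA synthesis during the last 16 h of a 72 h exposure of primary human neural progenitor spheres grown with EGF and FGF. Signal was fitted relative to DMSO controls.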

[6] = IUF_NPC1a_proliferation_area_72hr: Leibniz Research Institute for Environmental Medicine (IUF) 72-hour Neural Progenitor Cell Proliferation Area Assay (NPC1a) (AID 2284208)
In short: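 hNPC spheres (human fetal cortex, GW 16-19), one per poly-Hema U-bottom well; EGF+FGF medium; dosed day 0, no re-dosing; 72 h, 37C, 5% CO2; phase-contrast sphere area; DMSO = baseline; minus-GF = positive ctrl.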

[7] = IUF_NPC1_viability_72hr: Viability Assessment at 72 hours in the Leibniz Research Institute for Environmental Medicine (IUF) Neural Progenitor Cell Proliferation Assay (NPC1) (AID 2284209)
In short: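 Viability was measured by resazurin-to-resorufin fluorescence (alamar blue) after 72 h of continuous exposure without compound renewal. Each well held one hNPC sphere (gestational week 16-19 fetal cortex, 0.25-0.35 mm) cultured in EGF/FGF proliferation medium at 37C and pH 7.2-7.6.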

[8] = CCTE_Mundy_HCI_Cortical_Synap_Neur_Matur_NeuriteSpotCountPerNeuriteLength: CCTE's Synaptogenesis and Neurite Maturation Assay in rat cortical cells for Neurite Spot Count per Neurite Length, Mundy Lab (AID 2284210)
In short: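 Read-out: synaptophysin puncta counted along MAP2-stained neurites, normalised to neurite length, by automated high-content imaging. Rat cortical cells; AraC DIV 5; chemical dosing DIV 7; termination DIV 12. DMSO baseline.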

[9] = CCTE_Mundy_HCI_Cortical_NOG_NeuriteCount: CCTE's Neurite Outgrowth Assay in rat cortical cells for Neurite Count, Mundy Lab (AID 2284212);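 also: cells fixed about two days after chemical exposure began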
In short: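 Rat cortical primary cells; compound added 2 h post-plating, 1/10 dilution of working solution. Anti-betaIII-tubulin/AF488 ICC; ArrayScan neurite count vs DMSO.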

[10] = CCTE_Mundy_HCI_Cortical_Synap_Neur_Matur_NeuriteLength: CCTE's Synaptogenesis and Neurite Maturation Assay in rat cortical cells for Neurite Length, Mundy Lab (AID 2284214)
In short: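 Neurite length quantified by automated high-content imaging of MAP2, synaptophysin and Hoechst staining. Rat cortical cells received chemical from DIV 7 to DIV 12 […], glial growth arrested by AraC at DIV 5; DMSO baseline.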

[11] = CCTE_Mundy_HCI_Cortical_Synap_Neur_Matur_NeuriteSpotCountPerNeuron: CCTE's Synaptogenesis and Neurite Maturation Assay in rat cortical cells for Neurite Spot Count per Neuron Count, Mundy Lab (AID 2284215)
In short: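 Read-out: neurite-associated synaptophysin puncta per neuron, imaged by high-content analysis after MAP2, synaptophysin and Hoechst staining. Rat primary cortical cultures, dosed DIV 7 through DIV 12; DMSO served as baseline.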

[12] = CCTE_Mundy_HCI_Cortical_Synap_Neur_Matur_SynapseCount: CCTE's Synaptogenesis and Neurite Maturation Assay in rat cortical cells for Synapse Count, Mundy Lab (AID 2284218)
In short: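 High-content imaging of synaptophysin puncta per MAP2-positive neuron (Hoechst nuclei) in rat cortical cells exposed DIV 7–12 after glial arrest with AraC at DIV 5; decrease relative to DMSO scored.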

[13] = CCTE_Mundy_HCI_Cortical_Synap_Neur_Matur_NeuriteCount: CCTE's Synaptogenesis and Neurite Maturation Assay in rat cortical cells for Neurite Count, Mundy Lab (AID 2284222)
In short: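 Rat cortical neurons, 96-well; AraC DIV 5; chemical + media change DIV 7; end DIV 12. Fix PFA/Hoechst, anti-MAP2 + anti-synaptophysin IF. HCI neurite count vs DMSO baseline.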

[14] = CCTE_Mundy_HCI_Cortical_Synap_Neur_Matur_CellBodySpotCount: CCTE's Synaptogenesis and Neurite Maturation Assay in rat cortical cells for Cell Body Spot Count, Mundy Lab (AID 2284223)
In short: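 Read-out: cell body-associated synaptophysin puncta per neuron, imaged after MAP2, synaptophysin and Hoechst staining. Rat cortical cells, AraC DIV 5, chemical dosing DIV 7, fixation DIV 12. Activity fitted in positive direction relative to DMSO baseline.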

[15] = CCTE_Mundy_HCI_hNP1_Pro_ResponderAvgInten: CCTE's Proliferation Assay in human neuroprogenitor cells, Mundy Lab (AID 2284224; active = hit-call score of the fitted dose curve at least 0.9, where 1 is the maximum;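 also: human neural progenitor cells hNP1 derived from WA09 embryonic stem cells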)
In short: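 Proliferation read as average intensity of BrdU-positive cells, imaged at 26.25 h post-dosing: chemical exposure started after 40–44 h culture, BrdU during final 4 h, paraformaldehyde fixation. Positive-direction fit relative to DMSO.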

[16] = UKN4_HCS_LUHMES_cell_viability: Viability Assessment in the University of Konstanz (UKN) Leist Lab Neurite Outgrowth Assay in human LUHMES cells (UKN4) (AID 2284232)
In short: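 Viability was read by high-content imaging of calcein-AM/H-33342-stained cells after 24 h toxicant exposure, staining included. Cells: human LUHMES on day 2 of dopaminergic differentiation, dosed shortly after attachment; DMSO baseline, bidirectional curve fitting.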

[17] = CCTE_Mundy_HCI_Cortical_NOG_NeuronCount: CCTE's Neurite Outgrowth Assay in rat cortical cells for Neuron Count, Mundy Lab (AID 2284236; active = hit-call score of the fitted dose curve at least 0.9, where 1 is the maximum;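 also: neurons counted by imaging betaIII-tubulin and Hoechst stained cortical cells; cells exposed to compound for about 48 hours before fixation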)
In short: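 Read-out: neuron number by high-content imaging of betaIII-tubulin (Alexa Fluor-488) and Hoechst-labelled rat primary cortical cells.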

[18] = CCTE_Mundy_HCI_Cortical_NOG_BPCount: CCTE's Neurite Outgrowth Assay in rat cortical cells for Branch Point Count, Mundy Lab (AID 2284237);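 also: branch points counted about two days after chemical exposure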
In short: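 Measured 50.33 h after dosing, this morphology endpoint uses rat primary cortical cultures labelled for betaIII-tubulin. Branch points are quantified by high-content imaging, with DMSO as negative control and baseline.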

[19] = CCTE_Mundy_HCI_hNP1_Casp3_7: CCTE's Caspase-Glo 3/7 Assay in human neuroprogenitor cells for Apoptosis, Mundy Lab (AID 2284240)
In short: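 Luminescent caspase-3/7 readout, 26.5 h post-dose, in human neural progenitor cells from WA09 embryonic stem cells. Cells grew 40–44 h at 37 °C, 5% CO2 before chemical addition. Activity analysed as signal increase over DMSO baseline.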

[20] = CCTE_Mundy_HCI_hNP1_CellTiter: CCTE's Cell Titer-Glo 2 Assay in human neuroprogenitor cells for Viability, Mundy Lab (AID 2284241; active = hit-call score of the fitted dose curve at least 0.9, where 1 is the maximum)
In short: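 Viability read as luminescent ATP content (CellTiter-Glo, 30 min room temperature) twenty-four hours after dosing, relative to DMSO. Cells: WA09-derived hNP1 neuroprogenitors on poly-L-ornithine/laminin, plated 40 to 44 hours before chemical.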

[21] = IUF_NPC2c_oligodendrocyte_migration_120hr: Leibniz Research Institute for Environmental Medicine (IUF) 120-hour Neural Progenitor Cell Migration Assay for Oligodendrocyte Migration (NPC2c) (AID 2284297);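 also: O4-positive oligodendrocyte migration distance divided by radial glia migration distance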
In short: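 hNPC spheres (GW 16-19 cortex), PDL/laminin, DMEM/F12 3:1 + 1% N2, 37C. Dosing day 0–5, half feed day 3, DMSO ≤0.1%. Fixed 120 h; O4 ICC + Hoechst, HCI. Readout: mean oligodendrocyte distance from sphere edge / radial glia distance.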

[22] = IUF_NPC2a_radial_glia_migration_120hr: Leibniz Research Institute for Environmental Medicine (IUF) 120-hour Neural Progenitor Cell Migration Assay for Radial Glia Migration (NPC2a) (AID 2284298)
In short: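 Hoechst-stained nuclei imaged at 120 h; algorithm maps sphere core by densest nuclei, sets migration edge at density threshold, gives radial glia migration distance (um) per well vs DMSO. hNPC spheres (0.3 mm), PDL/laminin, DMEM/F12 3:1 + 1% N2.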

[23] = IUF_NPC2a_radial_glia_migration_72hr: Leibniz Research Institute for Environmental Medicine (IUF) 72-hour Neural Progenitor Cell Migration Assay for Radial Glia Migration (NPC2a) (AID 2284299)
In short: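 Radial glia migration (µm, sphere core edge to migration front, four directions averaged) from brightfield images at 72 h; hNPC spheres differentiating on PDL/laminin in N2 medium, compound exposure at 7 concentrations from plating.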

[24] = IUF_NPC2b_neuronal_migration_120hr: Leibniz Research Institute for Environmental Medicine (IUF) 120-hour Neural Progenitor Cell Migration Assay for Neuron Migration (NPC2b) (AID 2284300)
In short: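 hNPC spheres, PDL/laminin, DMEM:F12 3:1 + 1% N2, 37C/5% CO2; 7 concentrations + solvent control (DMSO ≤0.1%), 5 d exposure, half-feed day 3. Fix 120 h, TUBB3 ICC, HCI: mean neuron migration distance ÷ glia distance.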

[25] = IUF_NPC3_neuronal_differentiation_120hr: Leibniz Research Institute for Environmental Medicine (IUF) 120-hour Neuronal Differentiation Assay (NPC3) (AID 2284301)
In short: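 hNPC spheres, PDL/laminin, DMEM/F12 3:1 + 1% N2, 37C, 5% CO2; 7 concentrations + solvent control, 5 d exposure, half-change day 3. Fix 120 h; TUBB3/Hoechst ICC, CNN neuron calling; % neurons vs nuclei, DMSO-normalized.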

[26] = IUF_NPC4_neurite_length_120hr: Leibniz Research Institute for Environmental Medicine (IUF) 120-hour Neuronal Morphology Assay for Neurite Length (NPC4) (AID 2284302)
In short: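 hNPC spheres (0.3 mm, fetal brain GW 16-19) on PDL/laminin, DMEM:F12 3:1 + 1% N2, 37C 5% CO2; 7 concs + solvent control, day 0-5, half medium change d3; fix 120 h, TUBB3 ICC, mean neurite length um vs DMSO.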

[27] = IUF_NPC5_oligodendrocyte_differentiation_120hr: Leibniz Research Institute for Environmental Medicine (IUF) 120-hour Oligodendrocyte Differentiation Assay (NPC5) (AID 2284304; active = hit-call score of the fitted dose curve at least 0.9, where 1 is the maximum;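 also: primary human fetal neural progenitor spheres plated to migrate and differentiate; share of O4-positive cells among Hoechst nuclei found by CNN image analysis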)
In short: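 hNPC spheres, fetal cortex GW 16-19; PDL/laminin, DMEM:F12 3:1 + 1% N2, 37C/5% CO2; 7 concentrations + solvent control, 5 d exposure, half-change day 3. Readout: %O4+ of Hoechst+ nuclei in migration area, CNN classification; DMSO baseline.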

[28] = IUF_NPC4_neurite_area_120hr: Leibniz Research Institute for Environmental Medicine (IUF) 120-hour Neuronal Morphology Assay for Neurite Area (NPC4) (AID 2284305; active = hit-call score of the fitted dose curve at least 0.9, where 1 is the maximum)
In short: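 hNPC spheres on PDL/laminin, N2 medium, 37C/5% CO2; dosed day 0, half-medium refresh day 3; fixed 120 h; TUBB3/Hoechst ICC, high-content imaging; neurite area = mean pixels per neuron (nuclei excluded); DMSO baseline, max 0.1%.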

[29] = IUF_NPC2-5_cytotoxicity_72hr: Cytotoxicity Assessment at 72 hours in the Leibniz Research Institute for Environmental Medicine (IUF) Neural Progenitor Cell Migration and Differentiation Assay for Cytotoxicity (NPC2-5) (AID 2284306; active = hit-call score of the fitted dose curve at least 0.9, where 1 is the maximum;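 also: LDH release into supernatant measured by resorufin fluorescence marking membrane damage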)
In short: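 hNPC spheres (0.3 mm), PDL/laminin, DMEM/F12 3:1 + 1% N2; cpd from d0, 7 concs + SC, DMSO max 0.1%; half-medium refresh d3. Readout: supernatant LDH via resorufin fluorescence (RFU), 72 h; gain-of-signal fit.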

[30] = IUF_NPC2-5_cytotoxicity_120hr: Cytotoxicity Assessment at 120 hours in the Leibniz Research Institute for Environmental Medicine (IUF) Neural Progenitor Cell Migration and Differentiation Assay (NPC2-5) (AID 2284307; active = hit-call score of the fitted dose curve at least 0.9, where 1 is the maximum)
In short: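 hNPC spheres on PDL/laminin, N2 medium, 37C; 7 concs + solvent control, DMSO ≤0.1%; 5-day exposure, half medium changed day 3. LDH in supernatant at 120 h, resazurin→resorufin fluorescence, gain-of-signal.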

[31] = IUF_NPC2-5_cell_number_120hr: Cell Number Assessment at 120 hours in the Leibniz Research Institute for Environmental Medicine (IUF) Neural Progenitor Cell Migration and Differentiation Assay (NPC2-5) (AID 2284308);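 also: count of Hoechst-stained nuclei in migration zone around plated human neural progenitor spheres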
In short: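 Hoechst-stained nuclei within the migration area were counted by automated high content imaging after 120 h. Single hNPC spheres differentiated on poly-D-lysine/laminin in DMEM/F12 (3:1) with 1% N2, compound present throughout, DMSO ≤0.1%.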

[32] = IUF_NPC1_cytotoxicity_72hr: Cytotoxicity Assessment at 72 hours in the Leibniz Research Institute for Environmental Medicine (IUF) Neural Progenitor Cell Proliferation Assay (NPC1) (AID 2284332; active = hit-call score of the fitted dose curve at least 0.9, where 1 is the maximum;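 also: rising LDH signal means more cytotoxicity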)
In short: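 Cytotoxicity by LDH membrane-integrity assay on medium supernatants, fluorescence via resazurin reduction, after 3-day single exposure of primary hNPC spheres at 37C, pH 7.2-7.6 with growth factors. Fitted upward against baseline.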

[33] = CCTE_Mundy_HCI_iCellGluta_NOG_NeuronCount: CCTE's Neurite Outgrowth Assay in iCellGluta cells for Neuron Count, Mundy Lab (AID 2284340; active = hit-call score of the fitted dose curve at least 0.9, where 1 is the maximum;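 also: cells fixed about 48 h after compound addition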)
In short: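 Neuron count read by automated high-content imaging of Hoechst 33342 and betaIII-tubulin/Alexa Fluor-488 labelling in human iPSC glutamatergic neurons. Activity fitted relative to DMSO.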

[34] = CCTE_Mundy_HCI_iCellGluta_NOG_NeuriteCount: CCTE's Neurite Outgrowth Assay in iCellGluta cells for Neurite Count, Mundy Lab (AID 2284342; active = hit-call score of the fitted dose curve at least 0.9, where 1 is the maximum;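 also: chemical exposure about 48 hours starting 2 hours after plating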)

Measured: AC50

O=C1CC2(CCCC2)CC(=O)N1CCCCN1CCN(c2ncccn2)CC1
active: [3] 25 µM | [4] 15.3 µM | [9] 11.9 µM | [18] 9.79 µM
inactive: all other assays above

— PubChem BioAssay (EPA / NIEHS)
